The values below come from PubChem BioAssay.

The target in the experiment is Pantothenate synthetase (Mycobacterium tuberculosis (strain ATCC 25618 / H37Rv)) (UniProt P9WIL5). The experiment can be described thus: Coupled enzyme confirmation of inhibitors against recombinant Mtb PanC (AID 375).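 Note: 0% = full reaction with vehicle and 100% = no enzyme background.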 As to conditions: coupled enzyme assay; at 10 µM, active compounds read high.

SMILES strings stand for the structures. Values without a mark were called inactive. The rule behind the calls is not given here.

Sequence of Pantothenate synthetase (Mycobacterium tuberculosis (strain ATCC 25618 / H37Rv)) (P9WIL5 whole entry, looked up): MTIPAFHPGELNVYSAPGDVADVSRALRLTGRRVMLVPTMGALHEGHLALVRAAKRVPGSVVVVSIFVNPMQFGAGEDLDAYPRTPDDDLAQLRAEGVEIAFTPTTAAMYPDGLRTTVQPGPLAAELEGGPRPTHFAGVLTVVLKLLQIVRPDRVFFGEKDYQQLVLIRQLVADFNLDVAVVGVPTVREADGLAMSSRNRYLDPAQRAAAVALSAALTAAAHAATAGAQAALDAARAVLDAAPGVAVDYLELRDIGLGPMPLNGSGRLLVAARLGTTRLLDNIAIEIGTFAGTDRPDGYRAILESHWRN

As for `Cc1[nH]n(C(N)=S)c(=O)c1C(c1ccccc1)C(C#N)C#N` (stereo unspecified), the inhibition (usually the relative decrease from the control value, in per cent) is 0%.
The value for `COc1ccc(-n2ncc3c(NCc4ccc5c(c4)OCO5)ncnc32)cc1` was 0%.
Take `Cn1cnc2c(N3CCCCC3)nccc21`: the inhibition is 0%.
In the case of `COC(=O)c1[nH]c(C)c(/C(O)=C2\C(=O)C(=O)N(CCN3CCOCC3)C2c2cccs2)c1C` (stereo unspecified), the inhibition was 4%.
Consider `CC1CCN(CCC(=O)Nc2ccc(Br)cc2)CC1`, for which the inhibition was 0%.
Regarding `O=C(NO)c1ccccc1O`, the inhibition is 0%.
Consider `Cc1cccc(N(C)C(=O)c2cc3cc4ccc(C)cc4nc3o2)c1`, for which the inhibition is 0%.
Take `COc1ccc(C2c3sc(=O)[nH]c3SC3C4CCC(C4)C23)cc1` (stereo unspecified): the inhibition was 7%.
Turning to `CCn1cc(C(=O)N2CCN(C(=O)c3ccco3)CC2)c2cc(OC)c(OC)cc2c1=O`, the inhibition was 0%.
Consider `COc1ccccc1N(CC(=O)NCc1ccccn1)S(C)(=O)=O`, for which the inhibition was 0%.
Regarding `Cc1csc2nc(CSc3nc4ccccc4o3)c(Br)n12`, the inhibition was 0%.
As for `COC(=O)C1=C(C)Nc2nnnn2C1c1cccs1` (stereo unspecified), the figure is 8%; as for `CC(C)c1ccc(S(=O)(=O)N2CCN(CCC(=O)Nc3ccc(N(C)C)cc3)CC2)cc1`, 5%.
For the compound `O=C1NC(c2ccccc2)(C(F)(F)F)SC2=CCCCCN12` (stereo unspecified), the inhibition was 0%.
Turning to `CN1/C(=C\C(=O)C(F)F)C(C)(C)c2ccccc21`, the inhibition was 0%.
As for `COc1ccccc1NC1=NC2(CCCC2)N=C(N)N1`, the figure is 0%.
